Test results reported in PubChem BioAssay (Tox21).
“And” between values parts separate entries of the source, which are not always exact repeats. Equal entries are not always repeated. Inconclusive results are not listed. A call without a number means that no potency is given here. A structure can be active in one record and inactive in another. The source made the active and inactive calls. Unless noted, calls come from the whole dose curve.

What was measured:
[1] = Nuclear factor erythroid 2-related factor 2/antioxidant responsive element (Nrf2/ARE) small molecule agonists: qHTS cell viability counter screen in human keratinocytes (AID 1919968; active = well fitted curve in the direction sought with a large enough effect in the repeat runs; an effect the other way counts as inactive or inconclusive; note: nearly all actives have a fitted effect of over 55% in size)
How it was run: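 Fluorescence read-out from CellTiter-Fluor after 1 h at 37 C. Wells held HaCaT-derived ARE-luciferase reporter cells (1,500/well) treated 23 h with DMSO-dissolved compounds. Run in the same wells as the luciferase agonist read.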

[2] = Nuclear factor erythroid 2-related factor 2/antioxidant responsive element (Nrf2/ARE) small molecule agonists: luciferase reporter gene qHTS assay in human keratinocytes (AID 1919969); note: nearly all actives have a fitted effect of over 35% in size; note: potency is the fitted concentration of half-maximal effect
[3] = molecular target: Gonadotropin-releasing hormone receptor (Homo sapiens) (UniProt P30968); experiment: Human gonadotropin-releasing hormone receptor (GnRHR) small molecule agonists, calcium flux assay in GnRHR-HEK293 cells (AID 1920063); note: nearly all actives have a fitted effect of over 35% in size
How it was run: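 Calcium-dye fluorescence, Ex/Em=480/540, recorded every 1 sec over 3 min after compound addition to GnRHR-HEK293 cells. Cells had been seeded 18 hours earlier and dye-loaded for 1 hour at 37 C. Fifteen concentrations, triplicates.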

[4] = molecular target: KiSS-1 receptor (Homo sapiens) (UniProt Q969F8); experiment: Human kisspeptin (KISS1R) small molecule agonists, calcium flux assay in KISS1R-HEK293 cells (AID 1920064; active = well fitted curve in the direction sought with a large enough effect in the repeat runs; an effect the other way counts as inactive or inconclusive)
How it was run: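 Calcium flux read-out: kinetic fluorescence at Ex/Em=480/540, 1 s intervals over 3 min, after pin-tool compound addition to dye-loaded KISS1R-HEK293 cells. Fifteen concentrations, triplicates.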

[5] = G protein-coupled receptor (GPCR) small molecule agonists, calcium flux assay: HEK293 wild type cell line counter screen (AID 1920065)
How it was run: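 Agonist mode; 18 h seeding at 37 C, 1 h dye load at 37 C; compounds pinned from DMSO, ATP as positive control; kinetic fluorescence 480/540 nm, 3 min, 1 s reads; 15 concentrations, triplicate.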

[6] = p53 small molecule agonists, cell-based qHTS assay with human liver microsomes (AID 1963577);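 note: p53 response element beta-lactamase reporter cells with liver microsomes plus NADPH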
How it was run: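 p53RE-bla cells; 5 h settle, 37 C/5% CO2; cpd + HLM 0.5 mg/mL + NADPH 0.5 mg/mL (final); 16 h 37 C; LiveBLAzer 2 h RT dark; fluorescence readout.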

[7] = p53 small molecule agonists, cell-based qHTS assay with rat liver microsomes (AID 1963578)
How it was run: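 Rat liver microsome activation: microsomes 0.5 mg/mL, NADPH 0.5 mg/mL final; p53RE-bla cells, 16 h 37 C; LiveBLAzer readout, 2 h RT dark.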

[8] = p53 small molecule agonists, cell-based qHTS assay with human liver microsomes: qHTS cell viability counter screen (AID 1963579); note: nearly all actives have a fitted effect of over 45% in size
How it was run: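 Luminescent CellTiter-Glo read-out, 30 min at room temperature, gauged cytotoxicity in p53RE-bla cells exposed 16 h at 37 C to DMSO-dissolved compounds with metabolic activation by human liver microsomes and NADPH, each 0.5 mg/mL final.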

[9] = p53 small molecule agonists, cell-based qHTS assay with rat liver microsomes: qHTS cell viability counter screen (AID 1963580); note: nearly all actives have a fitted effect of over 45% in size; note: potency is the fitted concentration of half-maximal effect
How it was run: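 Rat liver microsome (0.5 mg/mL final) and NADPH (0.5 mg/mL final) co-incubation with compounds for 16 h at 37 C on HCT-116 p53RE-bla cells; cytotoxicity taken from intracellular ATP luminescence.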

[10] = p53 small molecule agonists, cell-based qHTS assay: qHTS cell viability counter screen (AID 1963581); note: nearly all actives have a fitted effect of over 45% in size
How it was run: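 Cytotoxicity read-out: ATP-based luminescence (CellTiter-Glo, 30 min RT) measured in the same wells as the p53 reporter assay, HCT-116 p53RE-bla cells, 16 h compound exposure at 37 C.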

[11] = molecular target: 5-hydroxytryptamine receptor 2A (Homo sapiens) (UniProt P28223); experiment: 5-hydroxytryptamine receptor 2A (HTR2A) small molecule antagonists, cell-based qHTS assay (AID 1963586); note: nearly all actives have a fitted effect of over 45% in size
How it was run: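 CHO cells stably expressing human HTR2A were plated for 18 h at 37 C, then loaded with calcium dye for 1 h. Compounds were preincubated 5 min at room temperature before DOI (4 nM solution) was added. Kinetic fluorescence was read for 3 min.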

[12] = molecular target: 5-hydroxytryptamine receptor 2A (Homo sapiens) (UniProt P28223); experiment: 5-hydroxytryptamine receptor 2A (HTR2A) small molecule agonists, cell-based qHTS assay (AID 1963587); note: nearly all actives have a fitted effect of over 30% in size
How it was run: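 Kinetic calcium-flux fluorescence (2 min, 1 sec intervals) after compound addition in agonist mode. HTR2A-CHO cells were cultured 18 h, then dye-loaded 1 h at 37 C.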

[13] = molecular target: Muscarinic acetylcholine receptor M1 (Homo sapiens) (UniProt P11229); experiment: Cholinergic receptor muscarinic 1 (CHRM1) small molecule agonists, cell-based qHTS assay (AID 1963589); note: nearly all actives have a fitted effect of over 35% in size
How it was run: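 Calcium flux read-out: kinetic fluorescence at 1 sec intervals after pin-tool compound addition to dye-loaded CHRM1-CHO cells (human M1). Agonist mode; 15 concentrations tested in triplicate independent runs.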

[14] = cAMP Responsive Elements (CRE) small molecule agonists, cell-based qHTS assay (AID 1963590)
How it was run: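 Beta-lactamase reporter readout: LiveBLAzer B/G FRET substrate, 2 h at room temperature, added after 3 h compound treatment of CRE-bla HEK 293T cells at 37 C/5% CO2.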

[15] = cAMP Responsive Elements (CRE) small molecule antagonists, cell-based qHTS assay (AID 1963591; active = well fitted inhibition curve with a large enough effect in the signal ratio in the repeat runs, not every such curve was filed as active; the % refers to the signal ratio)
How it was run: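 HEK293T CRE-bla; 18 h preincubation; compound pin-transfer; NKH477 0.25 uM final, 3 h, 37 C; LiveBLAzer FRET substrate 2 h RT.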

[16] = molecular target: Beta-2 adrenergic receptor (Homo sapiens) (UniProt P07550); experiment: Adrenergic beta2 receptor (ADRB2) small molecule antagonists, cell-based qHTS assay (AID 1963592); note: series mostly up to about 92 µM; nearly all actives have a fitted effect of over 50% in size
How it was run: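 Assay format: CHO-ADRB2 cells, 18-20hr seeding at 37C/5% CO2, then compound plus 1nM isoproterenol agonist mix for 0.5hr RT. Homogeneous time-resolved fluorescence cAMP detection after 1hr, expressed as 665/615 nm ratio.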

[17] = molecular target: D(2) dopamine receptor (Homo sapiens) (UniProt P14416); experiment: Dopamine D2 receptor (DRD2) small molecule agonists, cell-based qHTS assay (AID 1963594); note: nearly all actives have a fitted effect of over 35% in size
How it was run: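 cAMP accumulation in DRD2-HEK293 cells measured by HTRF after 1 h detection; compounds added 10 min before NKH477 (200nM […]) forskolin-analogue stimulation, 30 min at room temperature, with Ro20-1724 present at 0.1 mM final.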

[18] = molecular target: D(2) dopamine receptor (Homo sapiens) (UniProt P14416); experiment: Dopamine D2 receptor (DRD2) small molecule antagonists, cell-based qHTS assay (AID 1963595; active = well fitted inhibition curve with a large enough effect in the signal ratio in the repeat runs, with a control signal flat; the % refers to the signal ratio)
How it was run: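 Readout: HTRF cAMP, cAMP-d2 competing with cellular cAMP for anti-cAMP cryptate, read after 1 h. Cells: DRD2-HEK293. Conditions: 0.1 mM Ro20-1724, 12 nM quinpirole, 200 nM NKH477, 30 min RT.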

[19] = p53 small molecule agonists, cell-based qHTS assay (AID 1963582; active = well fitted activation curve with a large enough effect in the signal ratio in the repeat runs, not every such curve was filed as active; the % refers to the signal ratio)
How it was run: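 Fluorescence intensity read-out of a beta-lactamase reporter under a p53 response element. Cells were exposed to DMSO-dissolved compounds for 16 h at 37 C, then developed with FRET substrate for 2 h at RT.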

[20] = molecular target: Beta-2 adrenergic receptor (Homo sapiens) (UniProt P07550); experiment: Adrenergic beta2 receptor (ADRB2) small molecule agonists, cell-based qHTS assay (AID 1963593);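 note: CHO cells stably overexpressing human ADRB2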
How it was run: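 CHO cells stably over-expressing ADRB2 were plated overnight at 37C, then dosed with compounds plus a stimulation mix containing 100uM IBMX and 25uM Ro-20-1724 for 0.5hr at room temperature. cAMP was measured by HTRF competition, 1hr.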

Chain of Beta-2 adrenergic receptor (Homo sapiens) (P07550 whole entry, looked up): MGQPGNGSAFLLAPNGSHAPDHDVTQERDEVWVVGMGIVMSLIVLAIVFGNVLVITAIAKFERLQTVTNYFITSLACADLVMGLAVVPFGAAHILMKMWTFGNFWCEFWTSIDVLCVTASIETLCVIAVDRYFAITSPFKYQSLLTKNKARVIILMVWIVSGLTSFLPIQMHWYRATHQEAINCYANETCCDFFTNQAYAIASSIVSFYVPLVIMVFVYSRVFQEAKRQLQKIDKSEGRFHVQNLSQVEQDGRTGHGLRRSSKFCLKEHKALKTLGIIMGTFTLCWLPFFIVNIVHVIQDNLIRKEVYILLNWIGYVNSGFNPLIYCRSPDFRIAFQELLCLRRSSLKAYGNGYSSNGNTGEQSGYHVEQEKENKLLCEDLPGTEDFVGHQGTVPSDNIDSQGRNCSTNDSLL
Chain of Gonadotropin-releasing hormone receptor (Homo sapiens) (P30968 whole entry, looked up): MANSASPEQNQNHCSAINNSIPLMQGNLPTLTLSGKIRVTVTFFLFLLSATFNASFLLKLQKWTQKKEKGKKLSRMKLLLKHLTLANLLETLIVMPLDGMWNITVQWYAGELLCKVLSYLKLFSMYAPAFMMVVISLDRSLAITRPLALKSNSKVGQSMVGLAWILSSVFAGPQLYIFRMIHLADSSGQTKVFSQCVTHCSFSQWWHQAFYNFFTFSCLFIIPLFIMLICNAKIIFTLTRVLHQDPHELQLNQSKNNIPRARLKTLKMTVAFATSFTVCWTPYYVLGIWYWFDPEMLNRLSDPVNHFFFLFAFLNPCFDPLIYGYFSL
Chain of KiSS-1 receptor (Homo sapiens) (Q969F8 whole entry, looked up): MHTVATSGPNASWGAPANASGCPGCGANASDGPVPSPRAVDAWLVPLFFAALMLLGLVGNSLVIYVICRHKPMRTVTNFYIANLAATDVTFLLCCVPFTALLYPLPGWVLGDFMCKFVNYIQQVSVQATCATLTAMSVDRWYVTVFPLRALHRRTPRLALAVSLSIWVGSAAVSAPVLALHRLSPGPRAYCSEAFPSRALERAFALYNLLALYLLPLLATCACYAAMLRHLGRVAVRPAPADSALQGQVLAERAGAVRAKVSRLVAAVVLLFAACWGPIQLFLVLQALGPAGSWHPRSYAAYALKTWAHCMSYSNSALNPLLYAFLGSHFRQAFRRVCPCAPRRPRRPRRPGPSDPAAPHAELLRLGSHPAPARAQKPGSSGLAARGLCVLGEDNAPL
Chain of Muscarinic acetylcholine receptor M1 (Homo sapiens) (P11229 whole entry, looked up): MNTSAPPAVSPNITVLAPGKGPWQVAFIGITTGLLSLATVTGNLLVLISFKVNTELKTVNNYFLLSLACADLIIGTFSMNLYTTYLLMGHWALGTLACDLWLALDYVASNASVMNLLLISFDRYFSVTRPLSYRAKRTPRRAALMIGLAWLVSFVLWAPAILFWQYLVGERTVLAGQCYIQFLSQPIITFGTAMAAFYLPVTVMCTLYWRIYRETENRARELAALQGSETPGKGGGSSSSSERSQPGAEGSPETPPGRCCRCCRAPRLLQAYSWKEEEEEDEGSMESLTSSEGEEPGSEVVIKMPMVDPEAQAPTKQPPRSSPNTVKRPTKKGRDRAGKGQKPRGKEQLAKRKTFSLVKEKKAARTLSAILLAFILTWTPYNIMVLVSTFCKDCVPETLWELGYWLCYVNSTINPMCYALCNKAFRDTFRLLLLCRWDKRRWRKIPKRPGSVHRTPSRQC
Chain of 5-hydroxytryptamine receptor 2A (Homo sapiens) (P28223 whole entry, looked up): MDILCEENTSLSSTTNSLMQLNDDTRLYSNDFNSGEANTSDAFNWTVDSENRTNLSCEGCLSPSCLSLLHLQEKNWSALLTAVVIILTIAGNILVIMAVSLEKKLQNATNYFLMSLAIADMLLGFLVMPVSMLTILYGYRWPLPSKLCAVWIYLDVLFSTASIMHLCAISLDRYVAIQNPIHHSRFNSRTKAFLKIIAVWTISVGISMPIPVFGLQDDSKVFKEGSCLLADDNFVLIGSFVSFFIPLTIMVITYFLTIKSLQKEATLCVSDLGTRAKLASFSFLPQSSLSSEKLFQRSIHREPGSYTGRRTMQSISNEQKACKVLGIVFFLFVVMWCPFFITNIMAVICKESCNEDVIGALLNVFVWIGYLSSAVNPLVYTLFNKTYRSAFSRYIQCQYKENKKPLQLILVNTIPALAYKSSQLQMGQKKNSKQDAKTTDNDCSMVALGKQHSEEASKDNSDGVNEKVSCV
Chain of D(2) dopamine receptor (Homo sapiens) (P14416 whole entry, looked up): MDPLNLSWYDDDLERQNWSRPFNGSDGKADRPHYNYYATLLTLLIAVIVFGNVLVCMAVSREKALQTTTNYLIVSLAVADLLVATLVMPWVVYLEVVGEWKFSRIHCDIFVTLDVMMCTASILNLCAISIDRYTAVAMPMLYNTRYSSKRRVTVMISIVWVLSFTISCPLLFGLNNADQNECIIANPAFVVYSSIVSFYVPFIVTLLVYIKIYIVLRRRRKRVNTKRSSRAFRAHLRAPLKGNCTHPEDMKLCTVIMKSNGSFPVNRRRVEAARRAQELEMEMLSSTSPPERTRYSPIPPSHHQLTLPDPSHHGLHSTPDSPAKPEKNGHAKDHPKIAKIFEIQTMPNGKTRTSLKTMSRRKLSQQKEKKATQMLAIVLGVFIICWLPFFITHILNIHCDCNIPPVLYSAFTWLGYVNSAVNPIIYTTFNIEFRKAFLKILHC

SMILES | Potency [1] | Potency [2] | Potency [3] | Potency [4] | Potency [5] | Potency [6] | Potency [7] | Potency [8] | Potency [9] | Potency [10] | Potency [11] | Potency [12] | Potency [13] | Potency [14] | Potency [15] | Potency [16] | Potency [17] | Potency [18] | Potency [19] | Potency [20]
Nc1ccc(S(=O)(=O)c2ccc(N)cc2)cc1 | inactive | inactive and 27.3 µM (active) | inactive | inactive | inactive | inactive | inactive | inactive | inactive | inactive | inactive | inactive | inactive | inactive | inactive | inactive | inactive | inactive |  | 
COc1ccc2c(c1)c(CC(=O)O)c(C)n2C(=O)c1ccc(Cl)cc1 | inactive | inactive | inactive | inactive | inactive | inactive | inactive | inactive | inactive | inactive |  |  |  |  |  | inactive | inactive | inactive |  | 
c1ccc2scnc2c1 | inactive | inactive | inactive | inactive | inactive | inactive | inactive | inactive | inactive | inactive | inactive | inactive |  | inactive | inactive | inactive | inactive | inactive |  | 
CC(=O)OC/C=C(C)/C=C/C=C(C)/C=C/C1=C(C)CCCC1(C)C | inactive | 66.9 µM (active) and 54.5 µM (active) and 29.8 µM (active) | inactive | inactive | inactive | inactive | inactive | inactive | inactive | inactive | inactive | inactive | inactive | inactive | inactive | inactive | inactive | inactive |  | 
CCc1ccc(CCOc2ccc(CC3SC(=O)NC3=O)cc2)nc1 (centres undefined) | inactive | 27.3 µM (active) and inactive | inactive | inactive | inactive | inactive | inactive | inactive | inactive | inactive |  |  |  |  |  | inactive | inactive | inactive | inactive | inactive
O=c1c(-c2ccc(O)cc2)coc2cc(O)cc(O)c12 | inactive | inactive and 15 µM (active) | inactive | inactive | inactive | inactive | inactive | inactive | 16 µM (active) | inactive |  |  |  | inactive |  | inactive | inactive | inactive | inactive | 
CCCCCCCC=O | inactive | inactive | inactive | inactive | inactive | inactive | inactive | inactive | inactive |  | inactive | inactive | inactive | inactive | inactive | inactive | inactive | inactive | inactive | inactive
CCCCOCCOCCOC(C)=O | inactive | inactive | inactive | inactive | inactive | inactive | inactive | inactive | inactive |  | inactive | inactive | inactive | inactive | inactive | inactive | inactive | inactive | inactive | inactive
